Laboratory results taken from paper PMC5540273 (PLoS ONE, 2017).

test system: NEK4; settings: concentration: 1 μM, replicates: in singlicate; n = 1
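Further: KINOMEscan kinase panel screen.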

| Structure (SMILES) | %Inh |
| --- | --- |
| Cl.Cl.Cl.Fc1ccc(-c2ncn(C3CCNCC3)c2-c2ccnc(Nc3ccccc3)n2)cc1 [SB-238039] | 0% |
| O=C(NCCNc1ccnc(Nc2ccc(F)cc2)n1)c1cc2ccccc2s1 [GSK1379874] | 0% |
| Fc1ccc(-c2ncn(CCCN3CCOCC3)c2-c2cccnc2)cc1 [SB-211743] | 0% |
| Cc1ccc(NC(=O)c2ccnc(N3CCN(C)CC3)c2)cc1-c1ccc(C(=O)NCC2CC2)cc1 [GW775604] | 0% |
| CN1c2ccc(CNc3ccc(F)cc3)cc2-c2c(cnn2C)S1(=O)=O | 0% |
| CNc1ncnc2[nH]ncc12 [SKF-18355] | 0% |
| COCCNC(=O)c1ccc(-c2cc(C(=O)NC3CC3)cc(F)c2C)cc1 [GW868318] | 14% |
| CCc1ccnc(/C=C/c2n[nH]c3cc(Sc4ccccc4C(=O)NC)ccc23)c1 | 0% |
| CC(C)Oc1ccc2c(-c3ccnc(Nc4ccc(N5CCN(C)CC5)cc4)n3)cnn2n1 [GW696155] | 10% |
| c1ccc(-c2cc(-c3c[nH]nc3-c3ccccn3)ccn2)cc1 [GW576604] | 0% |
| Fc1ccc(-c2ncn(CCCN3CCOCC3)c2-c2ccccn2)cc1 [SB-211742] | 0% |
